The record followed here is PubChem BioAssay.

Activity calls are given as the source filed them.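 How the source made its calls, unless noted: active means normalized viability below 100% at a tested concentration; inactive means the rest.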

A short description of the first experiment: drug combination growth inhibition, ovarian cancer – cell-based, oncology-focused library, rucaparib conditional, profiling panel (AID 1508598). As to conditions: patient-derived ovarian cancer cells, CellTiter-Glo viability, 144 h; at 1.25 µM; OCI-P5x cells; with rucaparib 20 µM; hits give low values; 100% = cells with rucaparib alone.
Regarding `O=C(CCCCCCC(=O)Nc1ccc([C@H]2O[C@@H](CSc3nc(-c4ccccc4)c(-c4ccccc4)o3)C[C@@H](c3ccc(CO)cc3)O2)cc1)NO`, the viability (as a rule, a read-out of living cells in per cent, often relative to untreated cells) was 106% (inactive).

With `CNC(=O)c1cc(Oc2ccc(NC(=O)Nc3ccc(Cl)c(C(F)(F)F)c3)c(F)c2)ccn1`, the viability was 103% (inactive).

Turning to `CS(=O)(=O)N1CCc2c(-c3cnc(N)nc3)nc(N3CCOCC3)nc21`, the viability is 66.8% (active).

Take `Nc1ccn([C@@H]2O[C@H](CO)[C@@H](O)C2(F)F)c(=O)n1`: the viability is 53.9% (active).

Consider `CNC(=O)c1cc(COc2nnc(Nc3ccc(Cl)cc3)c3ccoc23)ccn1`, for which the viability is 98.5% (active).

Staying with this experiment, now noted: patient-derived ovarian cancer cells, CellTiter-Glo viability, 144 h; at 1.25 µM; OCI-P5x cells; without rucaparib; hits give low values.
Turning to `O=C(CCCCCCC(=O)Nc1ccc([C@H]2O[C@@H](CSc3nc(-c4ccccc4)c(-c4ccccc4)o3)C[C@@H](c3ccc(CO)cc3)O2)cc1)NO`, the viability is 116% (inactive).

`CNC(=O)c1cc(Oc2ccc(NC(=O)Nc3ccc(Cl)c(C(F)(F)F)c3)c(F)c2)ccn1`: the viability was 117% (inactive).

On to `CS(=O)(=O)N1CCc2c(-c3cnc(N)nc3)nc(N3CCOCC3)nc21`, for which the viability is 97% (active).

With `Nc1ccn([C@@H]2O[C@H](CO)[C@@H](O)C2(F)F)c(=O)n1`, the viability is 25.7% (active).

Consider `CNC(=O)c1cc(COc2nnc(Nc3ccc(Cl)cc3)c3ccoc23)ccn1`, for which the viability was 108% (inactive).

The same experiment, now with this note: patient-derived ovarian cancer cells, CellTiter-Glo viability, 144 h; at 5 µM; OCI-C5x cells; with rucaparib 10 µM; hits give low values; 100% = cells with rucaparib alone.
In the case of `O=C(CCCCCCC(=O)Nc1ccc([C@H]2O[C@@H](CSc3nc(-c4ccccc4)c(-c4ccccc4)o3)C[C@@H](c3ccc(CO)cc3)O2)cc1)NO`, the viability is 128% (inactive).

With `CNC(=O)c1cc(Oc2ccc(NC(=O)Nc3ccc(Cl)c(C(F)(F)F)c3)c(F)c2)ccn1`, the viability is 125% (inactive).

Take `CS(=O)(=O)N1CCc2c(-c3cnc(N)nc3)nc(N3CCOCC3)nc21`: the viability is 39.2% (active).

Regarding `Nc1ccn([C@@H]2O[C@H](CO)[C@@H](O)C2(F)F)c(=O)n1`, the viability was 14.3% (active).

Turning to `CNC(=O)c1cc(COc2nnc(Nc3ccc(Cl)cc3)c3ccoc23)ccn1`, the viability was 114% (inactive).

Staying with this experiment, now noted: patient-derived ovarian cancer cells, CellTiter-Glo viability, 144 h; at 5 µM; OCI-C5x cells; without rucaparib; hits give low values.
For `O=C(CCCCCCC(=O)Nc1ccc([C@H]2O[C@@H](CSc3nc(-c4ccccc4)c(-c4ccccc4)o3)C[C@@H](c3ccc(CO)cc3)O2)cc1)NO`, the viability is 158% (inactive).

For `CNC(=O)c1cc(Oc2ccc(NC(=O)Nc3ccc(Cl)c(C(F)(F)F)c3)c(F)c2)ccn1`, the viability is 105% (inactive).

Turning to `CS(=O)(=O)N1CCc2c(-c3cnc(N)nc3)nc(N3CCOCC3)nc21`, the viability was 56% (active).

For `Nc1ccn([C@@H]2O[C@H](CO)[C@@H](O)C2(F)F)c(=O)n1`, the viability was 14.2% (active).

Turning to `CNC(=O)c1cc(COc2nnc(Nc3ccc(Cl)cc3)c3ccoc23)ccn1`, the viability is 128% (inactive).

The same experiment, now with this note: patient-derived ovarian cancer cells, CellTiter-Glo viability, 144 h; at 5 µM; OCI-P5x cells; with rucaparib 20 µM; hits give low values; 100% = cells with rucaparib alone.
Regarding `O=C(CCCCCCC(=O)Nc1ccc([C@H]2O[C@@H](CSc3nc(-c4ccccc4)c(-c4ccccc4)o3)C[C@@H](c3ccc(CO)cc3)O2)cc1)NO`, the viability is 21.1% (active).

For the compound `CNC(=O)c1cc(Oc2ccc(NC(=O)Nc3ccc(Cl)c(C(F)(F)F)c3)c(F)c2)ccn1`, the viability is 80.9% (active).

Regarding `CS(=O)(=O)N1CCc2c(-c3cnc(N)nc3)nc(N3CCOCC3)nc21`, the viability was 16% (active).

On to `Nc1ccn([C@@H]2O[C@H](CO)[C@@H](O)C2(F)F)c(=O)n1`, for which the viability was 42.3% (active).

As for `CNC(=O)c1cc(COc2nnc(Nc3ccc(Cl)cc3)c3ccoc23)ccn1`, the viability is 103% (inactive).

Still in this experiment, the particulars now being: patient-derived ovarian cancer cells, CellTiter-Glo viability, 144 h; at 5 µM; OCI-P5x cells; without rucaparib; hits give low values.
Consider `O=C(CCCCCCC(=O)Nc1ccc([C@H]2O[C@@H](CSc3nc(-c4ccccc4)c(-c4ccccc4)o3)C[C@@H](c3ccc(CO)cc3)O2)cc1)NO`, for which the viability was 108% (inactive).

`CNC(=O)c1cc(Oc2ccc(NC(=O)Nc3ccc(Cl)c(C(F)(F)F)c3)c(F)c2)ccn1`: the viability was 121% (inactive).

In the case of `CS(=O)(=O)N1CCc2c(-c3cnc(N)nc3)nc(N3CCOCC3)nc21`, the viability is 16.9% (active).

For the compound `Nc1ccn([C@@H]2O[C@H](CO)[C@@H](O)C2(F)F)c(=O)n1`, the viability was 17.7% (active).

Consider `CNC(=O)c1cc(COc2nnc(Nc3ccc(Cl)cc3)c3ccoc23)ccn1`, for which the viability is 109% (inactive).

A short description of another experiment: galactose survival enhancers in mitochondrial complex I cybrids – cell-based, galactose medium, ATP luminescence, primary screen (AID 1645843;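 active means z-score of at least 1.8 in each of two replicates, scored against plate mean and spread of sample wells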;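 further: positive z means more ATP and so rescue of galactose-driven cybrid death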). As to conditions: complex I mutant cybrid cells, 72 h, hits give high values.
On to `CC(=O)Oc1cc2c(s1)CCN(C(C(=O)C1CC1)c1ccccc1F)C2` (stereo not drawn), for which the z-score is -1.04 (inactive).

Consider `Nc1ccn([C@@H]2O[C@H](CO)[C@@H](O)C2(F)F)c(=O)n1`, for which the z-score was -1.98 (inactive).

As to `COc1cc2ncnc(Nc3cccc(Cl)c3)c2cc1OC`, the z-score is 1.23 (inactive).
